Source: PubChem
Vaccinia mCherry – inhibitors of vaccinia virus infection (mCherry reporter signal); Vaccinia virus mCherry reporter infection, fluorescence; Potency, µM (highest dose often 36.5 µM), most hits filed as inhibitors; 0.63% of 310,000 active; AID 720579; calls by dose curve; tested in A549 cells; also: nearly all actives have a fitted effect of over 35% in size
FBPA Giardia inh – blocks Giardia fructose-bisphosphate aldolase activity; Potency, µM (doses to about 59.6 µM), hits mostly inhibitors; 0.71% of 290,000 active; purified Giardia FBPA; active = well fitted inhibition curve with a large enough effect; inconclusive = small, poorly fitted or top-dose-only effect, or effect the other way; also: nearly all actives have a fitted effect of over 55% in size
Target sequence (A8B2U2 whole entry, looked up): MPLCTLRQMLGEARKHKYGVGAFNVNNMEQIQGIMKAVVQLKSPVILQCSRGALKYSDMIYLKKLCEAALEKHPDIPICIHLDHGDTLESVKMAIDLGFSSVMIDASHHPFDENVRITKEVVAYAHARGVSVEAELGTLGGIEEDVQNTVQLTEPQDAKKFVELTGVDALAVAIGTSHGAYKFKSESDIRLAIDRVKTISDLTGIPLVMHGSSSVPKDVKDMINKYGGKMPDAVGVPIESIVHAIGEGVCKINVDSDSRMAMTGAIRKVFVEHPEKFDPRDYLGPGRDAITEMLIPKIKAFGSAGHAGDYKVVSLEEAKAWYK
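40 nM FBPA preincubated 10 min at RT with compound (up to 57.5 uM final), then substrate plus GAPDH/TPI/NAD/arsenate coupling and diaphorase/resazurin added. Fluorescence read after 20 min at RT, 525/598 nm.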
VACV Venus inh – inhibitors of vaccinia virus (Venus reporter); Potency, µM (titrated, usually from 36.5 µM), actives largely listed as inhibitors; 0.46% of 330,000 active; AID 720580; Vaccinia virus Venus reporter expression, fluorescence; calls by dose curve; tested in A549 cells; also: nearly all actives have a fitted effect of over 30% in size
FMDV inh – antivirals against foot and mouth disease virus. FMDV antiviral cell-based qHTS. Potency, µM (series often up to 57.9 µM), hits mostly inhibitors. 1.2% of 410,000 active. AID 1159524; calls by dose curve; tested in HEK293T cells; also: read-out not given here; nearly all actives have a fitted effect of over 45% in size
Large screens that a line does not name were inactive; ! = not confirmed by another sample. Sampled rows, rich in hits. Any-hit rate of the full collection: about 2.2%.

CC(C)CC(=O)NC(Nc1ccc([N+](=O)[O-])cc1)C(Cl)(Cl)Cl (configuration not stated)	Vaccinia mCherry inconclusive, VACV Venus inh inconclusive, FMDV inh 32µM
C=CCn1c(SCC#N)nc2sc(CC)cc2c1=O	none
COc1ccc(SCC(Cc2ccccc2)N2CCN(CCc3ccccc3)CCC2=O)cc1 (configuration not stated)	none (no result: Vaccinia mCherry, VACV Venus inh, FMDV inh)
O=C(Nc1ccc2nc3ccccc3nc2c1)c1ccccc1	Vaccinia mCherry 10µM, VACV Venus inh inconclusive
O=S(=O)(c1ccc(O)cc1)c1ccc(O)cc1	none (no result: Vaccinia mCherry, VACV Venus inh)
C=CCn1c(SCC#N)nc2ccc(Cl)cc2c1=O	none (no result: FBPA Giardia inh, FMDV inh)
O=C(CCCc1ccccc1)Nc1cccc(C(=O)O)c1	FMDV inh 14.1µM
COc1ccccc1-c1ccnc(-n2ncc(C(=O)N3CCCCC3c3cccnc3)c2C)n1 (configuration not stated)	none (no result: FBPA Giardia inh)
NS(=O)(=O)c1ccc(-c2ccc(C=C3C(=O)NC(=O)NC3=O)o2)cc1	none
CCOC(=O)c1ccc(NC(=O)CSc2nc3c(cc2C#N)N2CCC3CC2)cc1	FMDV inh 12.6µM (no result: FBPA Giardia inh)
O=C(C1CCCN(S(=O)(=O)c2cccc3nsnc23)C1)N1CCN(c2ccccn2)CC1 (configuration not stated)	FMDV inh 28µM
COCCNC(=O)/C(C#N)=C/c1cccc(/C=C(\C#N)C(=O)NCCOC)c1	FMDV inh 14µM
COc1cccc(C2(CC(=O)N3CCC(c4nc5ccc(F)cc5[nH]4)CC3)CC(=O)N(C)C2=O)c1 (configuration not stated)	none (no result: FBPA Giardia inh)
Cn1cc(C(=O)CCl)c2ccccc21	FMDV inh 22µM (no result: Vaccinia mCherry, VACV Venus inh)
COc1ccc(-n2c(C)cc(C(=O)COC(=O)Cc3n[nH]c(=O)c4ccccc34)c2C)cc1	FMDV inh 28µM
C[C@@H]1CN(Cc2ccc3c(c2)CN(Cc2nc(-c4ccccc4)cs2)CCO3)C[C@H](C)O1	FMDV inh inconclusive (no result: FBPA Giardia inh)
COc1ccc(C(=O)/C=C/C(=O)N(Cc2ccccc2)C(C(=O)NC2CCCCC2)c2ccncc2)c(O)c1 (configuration not stated)	none
CCCCN1C(=O)C(CC(=O)NC2CCCC2)CC(C(=O)N2CCOCC2)=C1C (configuration not stated)	FMDV inh 40µM (no result: FBPA Giardia inh)
Cc1cc(C)nc(Sc2nc(Cl)nc(N(c3ccccc3)c3ccccc3)n2)n1	FMDV inh 35.5µM
Cc1ccc(C(=O)Nc2ccc(Nc3ccccc3)cc2)cc1C	Vaccinia mCherry inconclusive (no result: FBPA Giardia inh)
COc1cc(=O)n2c(c1C(=O)N(C)C(C)c1ccco1)CCN(C(=O)c1ccc(C(C)=O)cc1)CC2 (configuration not stated)	none (no result: FBPA Giardia inh)
Oc1ccc(Cl)cc1C1C=C(c2ccc3c(c2)OCO3)NC(c2ccc(C(F)(F)F)cc2)N1 (configuration not stated)	none (no result: FBPA Giardia inh, FMDV inh)
O=C(Nc1ccccc1)c1ccc(Br)c(S(=O)(=O)N2CCCCC2)c1	FMDV inh 14µM (no result: FBPA Giardia inh)
CC1(C)CC(=O)C2=C(C1)NC1=C(C(=O)c3ccccc31)C2c1ccc(O)cc1 (configuration not stated)	Vaccinia mCherry inconclusive, VACV Venus inh 11µM, FMDV inh inconclusive
CN1CCc2c(c3ccccc3n2Cc2ccccc2)C1	Vaccinia mCherry 28.2µM!, VACV Venus inh 12.6µM!
CC(=O)N1CCCc2cc(S(=O)(=O)N3CCC(C(=O)NCc4ccc(N(C)C)cc4)CC3)ccc21	FMDV inh inconclusive (no result: FBPA Giardia inh)
O=C(Nc1ccccc1)[C@@H]1CCCN1S(=O)(=O)c1ccc(Cl)cc1	none (no result: FBPA Giardia inh)
CCCCCCCCCn1ccc(=N)cc1	VACV Venus inh inconclusive, FMDV inh 20µM
CC(=O)Nc1ccc(S(=O)(=O)N2CCc3nc(COc4ccccc4)c4c(c3C2)CO[C@@H](C)C4)cc1	none (no result: Vaccinia mCherry, VACV Venus inh, FMDV inh)
COc1ccccc1C(c1c(N)n(C)c(=O)n(C)c1=O)C(C)[N+](=O)[O-] (configuration not stated)	none
Cc1cccc2nc(CNC(=O)CN3Cc4ccccc4OC(c4ccccc4F)C3)cn12 (configuration not stated)	none (no result: FBPA Giardia inh)
Cc1c(C)c2c(OCC(=O)NCC(C)C)cc3c(c2oc1=O)CCC(C)(C)O3	FMDV inh 17.8µM (no result: Vaccinia mCherry, VACV Venus inh)
O=c1[nH]c(=S)ccn1C1OC(CO)C(O)C1O (configuration not stated)	none (no result: FBPA Giardia inh)
CNc1ccc(C(=O)CC(O)CCC(C)C2OC(=O)CC(O)CC(=O)CC(O)CC(O)CC(O)CC(O)CC3(O)CC(O)C(C(=O)OC)C(CC(O[C@@H]4O[C@H](C)[C@@H](O)[C@H](N)[C@@H]4O)/C=C/C=C/C=C/C=C/C=C/C=C/C=C/C2C)O3)cc1 (some centres not stated)	none (no result: FBPA Giardia inh)
CN(N=O)c1ccc(/C=C2\C=Cc3ccccc32)cc1	none (no result: FBPA Giardia inh, FMDV inh)
COC(=O)c1c(-c2cccs2)csc1NC(=O)COc1c(C)ccc(C)c1C	none (no result: FBPA Giardia inh)
COc1cc(OC)c(C2CC(=O)N3CN(c4ccc(C)cc4)CSC3=C2C#N)cc1OC (configuration not stated)	FBPA Giardia inh inconclusive
COc1ccccc1N1CCN(c2nc(CNC(=O)C3CCOC(C)(C)C3)nc3ccccc23)CC1 (configuration not stated)	none (no result: FBPA Giardia inh)
Cn1c(=O)c(C(=O)CCl)c(N)n(Cc2ccccc2)c1=O	Vaccinia mCherry inconclusive, VACV Venus inh 12.6µM, FMDV inh inconclusive
CCCCOCCCNC(=S)Nc1ccc(S(=O)(=O)N2CCOCC2)cc1	none (no result: Vaccinia mCherry, VACV Venus inh)
N#C/C(=C\c1cccnc1)C(=O)Nc1cccc2ccccc12	FMDV inh 25µM
Cc1cc(-c2ccnc(-n3ncc(C(=O)NCC4COCCO4)c3C)n2)c(C)s1 (configuration not stated)	none (no result: FBPA Giardia inh)
COCc1cc(CN2CCN(C)CC2)c(O)c2ncccc12	FBPA Giardia inh inconclusive (no result: Vaccinia mCherry, VACV Venus inh)
Cc1cnccc1/C=C/c1ccc(N)cc1	none (no result: FBPA Giardia inh, FMDV inh)
Nn1cnnc1N/N=C/c1cc(Br)cc(Br)c1O	Vaccinia mCherry 8.9µM, FBPA Giardia inh inconclusive, VACV Venus inh inconclusive
COc1ccc2nc(C)cc(N/N=C/c3ccc(F)cc3)c2c1	Vaccinia mCherry inconclusive, VACV Venus inh 10µM
CCc1nc2c(OCc3ccc(F)cc3)cccn2c1N(C)C(=O)COc1ccccc1	FMDV inh 31.6µM (no result: FBPA Giardia inh)
COc1cccc(CNC(=O)c2c(OC)cc(=O)n3c2CCN(C(=O)c2ccc(Cl)cc2)CC3)c1	none (no result: FBPA Giardia inh)
O=c1[nH]c(=O)n([C@@H]2O[C@H](CO)[C@@H](O)[C@H]2O)cc1F	Vaccinia mCherry 1.1µM, VACV Venus inh inconclusive (no result: FMDV inh)
O=C(O)c1ccc(Nc2nc3c(s2)CCCC3)cc1	FMDV inh 10µM (no result: Vaccinia mCherry, VACV Venus inh)
COc1ccc(CNC(=O)Cc2c(C)c3cc4c(C)coc4cc3oc2=O)cc1	none (no result: FBPA Giardia inh)
COc1cccc(C2CC(=O)N3CN(C4CCCCC4)CSC3=C2C#N)c1 (configuration not stated)	none (no result: FBPA Giardia inh)
O=C(/C=C/c1cn(-c2ccccc2)nc1-c1cccnc1)c1ccco1	VACV Venus inh inconclusive, FMDV inh 14.1µM
CC(=O)[C@@H]1[C@H]2[C@H](C(=O)[C@H]3OC[C@@H]2O3)[C@H]2C=Cc3ccccc3N21	FBPA Giardia inh 22.3µM (no result: Vaccinia mCherry, VACV Venus inh, FMDV inh)
Cn1c(=O)c([N+](=O)[O-])c(NCCCn2ccnc2)c2ccccc21	none
COc1ccc(Cn2c(SCc3cc(C)ccc3C)nc3cc(OC)c(OC)cc3c2=N)cc1	FMDV inh inconclusive (no result: Vaccinia mCherry, VACV Venus inh)
